Reference: PubChem BioAssay (NCI)
Compounds without any hit were thinned out: in the full panel of roughly 83,000, 20% have a hit.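 Negative percent growth values reflect cell death: -40 means 40% of the cells present at the start died, and -100 means all died.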 Calls of active or inactive are those of the source. Rule for the calls: active = growth percent below 10; inactive = the rest.

Columns and labels:
Test in all cases: NCI-60 one-dose screen, 48 h (100 = growth as untreated, 0 = no growth, -100 = all killed)
Details in all cases: 10 µM unless noted
HCT-15 colon = system: HCT-15 colon
HT29 colon = system: HT29 colon
SNB-75 CNS = system: SNB-75 CNS
SNB-19 CNS = system: SNB-19 CNS
U251 CNS = system: U251 CNS
PC-3 prostate = system: PC-3 prostate
SK-MEL-5 melanoma = system: SK-MEL-5 melanoma
UACC-62 melanoma = system: UACC-62 melanoma
LOX IMVI melanoma = system: LOX IMVI melanoma
SK-MEL-28 melanoma = system: SK-MEL-28 melanoma

Measured: growth

Cc1ccc2c(=O)cc(C(=O)Nc3sc4c(c3C(=O)NCc3cccnc3)CCCC4)oc2c1C
inactive: HCT-15 colon 103% | HT29 colon 109% | SNB-75 CNS 91.7% | SNB-19 CNS 96.1% | U251 CNS 104% | PC-3 prostate 99.2% | SK-MEL-5 melanoma 99.7% | UACC-62 melanoma 96.6% | LOX IMVI melanoma 93.1% | SK-MEL-28 melanoma 104%

COc1cccc(CCNc2ncnc3c2ncn3Cc2nnc3c4ccccc4c(Cl)nn23)c1
inactive: HCT-15 colon 45.2% | HT29 colon 81.7% | SNB-75 CNS 50.5% | SNB-19 CNS 74.4% | U251 CNS 50.7% | PC-3 prostate 59.5% | SK-MEL-5 melanoma 77.1% | UACC-62 melanoma 32.9% | SK-MEL-28 melanoma 71.6%
active: LOX IMVI melanoma 8.78%

CCCC(CC)(C(=O)Nc1ccc2nc(C)cc(N)c2c1)C(=O)Nc1ccc2nc(C)cc(N)c2c1
inactive: HCT-15 colon 110% | HT29 colon 99.1% | SNB-75 CNS 100% | SNB-19 CNS 103% | U251 CNS 107% | PC-3 prostate 95.8% | SK-MEL-5 melanoma 99.5% | UACC-62 melanoma 102% | LOX IMVI melanoma 100% | SK-MEL-28 melanoma 110%

CN1CCN(CC(=O)Nc2ccc3ncnc(Nc4ccc(Oc5cccc(C(F)(F)F)c5)c(Cl)c4)c3c2)CC1
active: HCT-15 colon -12.2% | HT29 colon -19.2% | U251 CNS 0.145% | SK-MEL-5 melanoma -58% | UACC-62 melanoma -28.8% | LOX IMVI melanoma -94.6% | SK-MEL-28 melanoma -89%
inactive: SNB-75 CNS 68.8% | SNB-19 CNS 28.5% | PC-3 prostate 42.9%

C=C1C(=O)O[C@H]2[C@H]1CC/C(COC(=O)c1ccc(C(=O)O)s1)=C\CC[C@@]1(C)O[C@@H]21
active: HCT-15 colon 4.14% | HT29 colon 7.91% | UACC-62 melanoma 3.21% | LOX IMVI melanoma -55.2%
inactive: SNB-75 CNS 71.2% | SNB-19 CNS 48% | U251 CNS 22.4% | PC-3 prostate 18.1% | SK-MEL-5 melanoma 91.4% | SK-MEL-28 melanoma 11.7%

COc1cc(OC)c(/C=C/C(=O)c2c(O)cc(OC)c(C3CCN(C)CC3)c2OC)c(OC)c1
active: HCT-15 colon -58.1% | HT29 colon -73.4% | SNB-75 CNS -8.19% | SNB-19 CNS -55.9% | U251 CNS -85.6% | PC-3 prostate -16.1% | SK-MEL-5 melanoma -99% | UACC-62 melanoma -83.9% | LOX IMVI melanoma -93.3% | SK-MEL-28 melanoma -100%

CC(C)(C)c1cc(Cl)c(O)c(CNCCO)c1
inactive: HCT-15 colon 99.7% | HT29 colon 107% | SNB-75 CNS 90.1% | SNB-19 CNS 113% | U251 CNS 112% | PC-3 prostate 112% | SK-MEL-5 melanoma 100% | UACC-62 melanoma 107% | LOX IMVI melanoma 101% | SK-MEL-28 melanoma 103%

COc1ccc(/C=C/c2c(C(=O)/C=C/c3ccccc3)c(C)nc3ccccc23)cc1
active: HCT-15 colon -26.2% | HT29 colon 1.64% | U251 CNS -59.9% | LOX IMVI melanoma -82.3%
inactive: SNB-75 CNS 29.4% | SNB-19 CNS 16.3% | PC-3 prostate 26.9% | SK-MEL-5 melanoma 21.2% | UACC-62 melanoma 19.1% | SK-MEL-28 melanoma 18.7%

C=CCN1C(=O)c2cccc3c(N4CCOCC4)ccc(c23)C1=O
active: HCT-15 colon -9.11% | HT29 colon 6.76% | U251 CNS 5.37% | PC-3 prostate -21.3% | SK-MEL-5 melanoma -62.7% | UACC-62 melanoma -24.7% | LOX IMVI melanoma 1.13% | SK-MEL-28 melanoma 5.67%
inactive: SNB-75 CNS 12.8% | SNB-19 CNS 24.9%

C/C=C(\C)C(=O)N[C@H]1C(O)C[C@]2(C)C3CC[C@@]4(C)C(CC[C@@H]4C(C)N(C)C)C3CCC2C1O (stereo not given in full)
active: HCT-15 colon -28.6% | HT29 colon 1.91% | SK-MEL-5 melanoma -41.3% | LOX IMVI melanoma -26.3% | SK-MEL-28 melanoma -7.39%
inactive: SNB-75 CNS 74.5% | SNB-19 CNS 104% | U251 CNS 52.3% | PC-3 prostate 45.5% | UACC-62 melanoma 62.3%

NC(=O)c1c(NC(=O)c2cccs2)sc2c1CCC(=O)C2
active: UACC-62 melanoma 4.69%
inactive: HCT-15 colon 16.2% | HT29 colon 46.3% | SNB-75 CNS 28.3% | SNB-19 CNS 40.2% | U251 CNS 14.9% | PC-3 prostate 10.5% | SK-MEL-5 melanoma 71.5% | LOX IMVI melanoma 30.3% | SK-MEL-28 melanoma 50.7%

Nc1nc(N)c2c(n1)NC(c1cccc(Nc3ccnc4cc(C(F)(F)F)ccc34)c1)CC(c1ccccc1)=N2 (stereo not given)
active: HT29 colon 8.53%
inactive: HCT-15 colon 23.7% | SNB-75 CNS 48.1% | SNB-19 CNS 64.4% | U251 CNS 36.5% | PC-3 prostate 39.2% | SK-MEL-5 melanoma 21.9% | UACC-62 melanoma 73.8% | LOX IMVI melanoma 45.6% | SK-MEL-28 melanoma 84%

Cc1cccc[n+]1C1c2ccccc2-c2ccccc21
inactive: HCT-15 colon 109% | HT29 colon 79.2% | SNB-75 CNS 94.1% | SNB-19 CNS 89.7% | U251 CNS 83.1% | PC-3 prostate 67.6% | SK-MEL-5 melanoma 94.5% | UACC-62 melanoma 92.3% | LOX IMVI melanoma 97.8% | SK-MEL-28 melanoma 102%
